# Source: PubChem BioAssay
# Calls of active or inactive are those of the source. Unless noted, the rule behind the calls is not given here.
# Columns and labels:
# [1] = test system: Wnt5a (protein binding on small-molecule microarray); assay: Wnt5a binders on small-molecule microarray, primary screen, biophysical, 635/667 nm fluorescence (AID 1142); settings: 635 nm fluorescence, higher = more signal;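 note: fluorescence read at 667 nm with signal to noise per printed feature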
# [2] = cell viability in Huh7 cells, primary screen, cytotoxicity control for HCV replication inhibitor project, CellTiter-Glo luminescence, basal, 48 h (AID 1143); settings: Huh7 HCV replicon, higher = more signal, called active from +8 up or from −8 down;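 note: Huh7 hepatoma cells carrying a hepatitis C replication reporter with no stimulus; test concentration not given here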
# [3] = P. aeruginosa biofilm formation inhibitors, primary screen, PAO1 strain, BacTiter-Glo luminescence, LB-PBS (AID 1144); settings: 12 h, higher = more signal
# [4] = CREB reporter modulators without forskolin, primary screen, cell-based, PC12, CRE-LacZ reporter, unstimulated (AID 1145); settings: no forskolin, luminescence, 4.5 h, higher = more signal, called active from +8 up or from −8 down
# [5] = CREB reporter modulators under forskolin, primary screen, cell-based, PC12, CRE-LacZ reporter, forskolin-stimulated (AID 1146); settings: luminescence, 4.5 h, higher = more signal, called active from +8 up or from −8 down;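 note: PC12 cells with 6xCRE LacZ reporter stimulated by forskolin 10 µM; beta-galactosidase reporter signal reflecting CREB driven transcription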
# [6] = target: Streptavidin (Streptomyces avidinii) (UniProt P22629); assay: streptavidin binders on small-molecule microarray, primary screen, artefact control for SMM compound annotation, biophysical, 635/667 nm fluorescence (AID 1147); settings: streptavidin binding, higher = more signal;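 note: signal reflects streptavidin binding to arrayed compounds as a control protein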
# Streptavidin (Streptomyces avidinii), sequence (P22629 whole entry, looked up): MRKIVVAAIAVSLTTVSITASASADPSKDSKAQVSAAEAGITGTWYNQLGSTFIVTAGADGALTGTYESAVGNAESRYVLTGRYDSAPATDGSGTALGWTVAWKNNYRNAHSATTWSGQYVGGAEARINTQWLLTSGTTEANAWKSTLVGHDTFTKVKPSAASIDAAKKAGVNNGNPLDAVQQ
# [7] = small-molecule binders of probe aInhba, primary screen, biochemical, small-molecule microarray, 635/667 nm fluorescence (AID 1148); settings: higher = more signal;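 note: score merges 667nm spot fluorescence with signal-to-noise for antibody binding to printed compounds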
# Torsin-1A (Homo sapiens) [8] = target: Torsin-1A (Homo sapiens) (UniProt O14656); assay: torsin A binders from cell lysate, primary screen, small-molecule microarray, wild-type, 635/667 nm (AID 1149); settings: COS7 hTOR1A-WT lysate, 635 nm fluorescence, higher = more signal
# Torsin-1A (Homo sapiens), sequence (O14656 whole entry, looked up): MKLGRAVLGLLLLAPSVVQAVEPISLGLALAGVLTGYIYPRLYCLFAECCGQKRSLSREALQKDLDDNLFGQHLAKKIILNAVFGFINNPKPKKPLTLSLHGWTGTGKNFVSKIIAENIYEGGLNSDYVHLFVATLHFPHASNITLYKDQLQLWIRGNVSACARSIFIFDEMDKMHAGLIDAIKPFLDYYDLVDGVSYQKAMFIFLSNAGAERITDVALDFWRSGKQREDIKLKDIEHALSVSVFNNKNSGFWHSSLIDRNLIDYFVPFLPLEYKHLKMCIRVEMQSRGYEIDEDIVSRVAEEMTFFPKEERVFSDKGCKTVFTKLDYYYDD
# Torsin-1A (Homo sapiens) [9] = target: Torsin-1A (Homo sapiens) (UniProt O14656); assay: small-molecule binders of mutant TOR1A in lysate, primary screen, cell lysate, small-molecule microarray, COS7 lysate, 635/667 nm fluorescence (AID 1150); settings: COS7 hTOR1A mutant lysate, 635 nm fluorescence, higher = more signal;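 note: score pools 667 nm emission and signal to noise measuring lysate protein binding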
# [10] = test system: Sonic hedgehog protein (Shh); assay: small-molecule binders of Shh protein, primary screen, biochemical, small-molecule microarray, 635/667 nm fluorescence (AID 1151); settings: small-molecule microarray binding, 635 nm fluorescence; higher = more signal;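 note: Shh protein binding to compounds spotted on small-molecule microarray slides; score combines spot fluorescence intensity with signal-to-noise across triplicate slides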
# [11] = E. coli DRC41 culture turbidity changes, primary screen, E. coli filamentation inducer project, strain DRC41, OD650, 48 h (AID 1152);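 note: E. coli MC1000 strain DRC41 lacking acrAB efflux pump and sulA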; settings: E. coli DRC41 (acrAB sulA), higher = more signal, called active from +8 up or from −8 down
# [12] = small-molecule binders of probe aLefty1, primary screen, biochemical, small-molecule microarray, 635/667 nm fluorescence (AID 1153); settings: higher = more signal;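 note: score merges spot fluorescence with signal-to-noise ratio from the scanned slide images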
# [13] = PSAC antagonists in infected red cells, primary screen, cell-based, P. falciparum Indochina, OD700, 1 h (AID 1154); settings: P. falciparum Indochina infected RBC osmotic lysis, higher = more signal, called active from +8 up or from −8 down
# [14] = PSAC antagonists in infected red cells, primary screen, cell-based, P. falciparum Indochina, OD700, 2 h (AID 1155);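 note: lysis reports solute entry through the parasite surface anion channel PSAC; channel blockers reduce lysis of infected cells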; settings: P. falciparum Indochina infected erythrocytes, osmotic lysis OD700; higher = more signal, called active from +8 up or from −8 down
# [15] = osmotic lysis modulators in infected erythrocytes, primary screen, PSAC antagonist project, cell-based, P. falciparum Indochina, OD700, 3 h (AID 1156); settings: higher = more signal, called active from +8 up or from −8 down
# [16] = PSAC antagonists in infected red cells, primary screen, cell-based, P. falciparum Indochina, OD700, 18 h (AID 1157); settings: P. falciparum Indochina infected erythrocytes, osmotic lysis OD700, 18 h; higher = more signal, called active from +8 up or from −8 down
# [17] = modulators of S6 phosphorylation in cells, primary screen, cell-based, A549, cytoblot, luminescence, serum-stimulated (AID 1158); settings: A549 phospho-S6 cytoblot, 5 h, higher = more signal;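 note: serum-stimulated A549 lung adenocarcinoma cells; signal is phosphorylated S6 detected by cytoblot immunostaining with HRP secondary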
# [18] = target: NADPH oxidase 2 (Homo sapiens) (UniProt P04839); assay: NOX2-dependent H2O2 signal modulators, primary screen, NOX inhibitor project, cell-based, HEK293-NOX2, PMA-stimulated, Amplex Red fluorescence (AID 1159); settings: 45 min, higher = more signal, called active from +8 up or from −8 down; note: test concentration not given here
# NADPH oxidase 2 (Homo sapiens), sequence (P04839 whole entry, looked up): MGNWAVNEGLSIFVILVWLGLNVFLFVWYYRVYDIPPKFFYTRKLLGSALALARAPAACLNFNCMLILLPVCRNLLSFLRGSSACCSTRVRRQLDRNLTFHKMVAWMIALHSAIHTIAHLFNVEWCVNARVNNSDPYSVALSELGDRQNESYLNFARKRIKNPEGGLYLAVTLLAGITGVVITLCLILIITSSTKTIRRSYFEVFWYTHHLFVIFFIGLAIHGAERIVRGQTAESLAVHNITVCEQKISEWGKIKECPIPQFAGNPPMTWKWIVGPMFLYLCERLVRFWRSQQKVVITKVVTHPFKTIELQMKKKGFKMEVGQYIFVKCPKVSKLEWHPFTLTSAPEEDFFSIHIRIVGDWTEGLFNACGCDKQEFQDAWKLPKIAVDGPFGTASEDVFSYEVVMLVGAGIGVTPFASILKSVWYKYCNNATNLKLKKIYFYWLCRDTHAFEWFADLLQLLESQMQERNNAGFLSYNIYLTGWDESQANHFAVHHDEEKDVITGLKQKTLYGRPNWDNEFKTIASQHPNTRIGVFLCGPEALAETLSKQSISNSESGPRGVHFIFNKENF
# [19] = target: NADPH oxidase 4 (Homo sapiens) (UniProt Q9NPH5); assay: NOX4-dependent H2O2 signal modulators, primary screen, NOX inhibitor project, cell-based, HEK293-NOX4, tetracycline-induced, Amplex Red fluorescence (AID 1160); settings: 45 min, higher = more signal, called active from +8 up or from −8 down
# NADPH oxidase 4 (Homo sapiens), sequence (Q9NPH5 whole entry, looked up): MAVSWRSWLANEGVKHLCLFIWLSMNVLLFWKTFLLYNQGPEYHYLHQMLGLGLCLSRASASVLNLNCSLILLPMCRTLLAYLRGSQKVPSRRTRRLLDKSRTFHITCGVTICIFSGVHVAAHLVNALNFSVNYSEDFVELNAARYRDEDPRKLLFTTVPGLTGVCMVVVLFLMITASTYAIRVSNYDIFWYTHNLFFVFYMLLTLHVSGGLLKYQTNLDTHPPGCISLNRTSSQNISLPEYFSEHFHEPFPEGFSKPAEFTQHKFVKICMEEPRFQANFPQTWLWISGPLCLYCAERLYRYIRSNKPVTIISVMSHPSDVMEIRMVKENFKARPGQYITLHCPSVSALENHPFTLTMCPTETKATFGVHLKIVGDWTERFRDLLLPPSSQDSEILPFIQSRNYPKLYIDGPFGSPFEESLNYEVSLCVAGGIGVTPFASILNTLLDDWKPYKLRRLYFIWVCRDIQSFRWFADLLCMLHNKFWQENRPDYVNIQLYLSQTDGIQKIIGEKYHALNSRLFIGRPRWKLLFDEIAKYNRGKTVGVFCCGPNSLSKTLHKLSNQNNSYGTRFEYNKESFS
# [20] = target: NADPH oxidase 5 (Homo sapiens) (UniProt Q96PH1); assay: NOX5-dependent H2O2 signal modulators, primary screen, NOX inhibitor project, cell-based, HEK293-NOX5, Amplex Red fluorescence (AID 1161); settings: HEK293-NOX5, ionomycin, 45 min, higher = more signal
# NADPH oxidase 5 (Homo sapiens), sequence (Q96PH1 whole entry, looked up): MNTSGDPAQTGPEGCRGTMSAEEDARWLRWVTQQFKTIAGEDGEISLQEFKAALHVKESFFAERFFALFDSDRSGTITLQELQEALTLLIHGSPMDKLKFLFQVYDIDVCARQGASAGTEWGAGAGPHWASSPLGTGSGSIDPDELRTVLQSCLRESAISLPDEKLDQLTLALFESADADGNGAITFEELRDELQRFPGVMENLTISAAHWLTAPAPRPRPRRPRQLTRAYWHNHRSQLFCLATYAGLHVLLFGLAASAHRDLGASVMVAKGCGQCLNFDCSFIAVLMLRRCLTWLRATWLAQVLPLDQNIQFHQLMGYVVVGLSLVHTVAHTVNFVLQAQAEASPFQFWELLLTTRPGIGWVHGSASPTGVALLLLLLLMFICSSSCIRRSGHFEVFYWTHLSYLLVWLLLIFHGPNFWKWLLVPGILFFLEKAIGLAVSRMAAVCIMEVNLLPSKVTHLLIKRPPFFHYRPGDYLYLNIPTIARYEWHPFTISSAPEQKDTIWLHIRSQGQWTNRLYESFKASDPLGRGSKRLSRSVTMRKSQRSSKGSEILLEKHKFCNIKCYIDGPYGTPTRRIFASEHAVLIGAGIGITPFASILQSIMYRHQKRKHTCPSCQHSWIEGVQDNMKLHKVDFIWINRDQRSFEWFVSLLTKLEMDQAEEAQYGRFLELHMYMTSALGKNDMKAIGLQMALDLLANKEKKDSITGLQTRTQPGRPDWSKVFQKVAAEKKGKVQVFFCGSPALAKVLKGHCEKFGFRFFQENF
Structure (SMILES),composite z-score [1],z-score [2],z-score [3],z-score [4],z-score [5],composite z-score [6],composite z-score [7],composite z-score (Torsin-1A (Homo sapiens) [8]),composite z-score (Torsin-1A (Homo sapiens) [9]),composite z-score [10],z-score [11],composite z-score [12],z-score [13],z-score [14],z-score [15],z-score [16],z-score [17],z-score [18],z-score [19],z-score [20]
CCOC(=O)[C@H](Cc1ccccc1)NC(=O)CCC1CC(OC(=O)NCCc2ccc(F)cc2)CC2(CCCC(COC(=O)NCCc3ccccc3OC)O2)O1 (stereo not given in full),0.359,-0.131 (inactive),0.248 (inactive),0.198 (inactive),-0.099 (inactive),0.536,-0.0897,0.196,0.721,1.54,-1.1 (inactive),-0.0075,0.425 (inactive),0.136 (inactive),-0.106 (inactive),0.174 (inactive),0.392,-0.106 (inactive),0.151 (inactive),0.294
C[C@@H]1C=CCC(=O)OC[C@H]2O[C@@H](C=C[C@@H]2O)[C@H](C)C=CCC(=O)OC1,0.0051,-1.05 (inactive),-1.11 (inactive),0.344 (inactive),-0.812 (inactive),-0.224,-0.206,2.73,1.98,2.16,0.625 (inactive),-0.106,0.119 (inactive),-1.48 (inactive),-0.71 (inactive),-2.02 (inactive),1.61,-0.601 (inactive),0.346 (inactive),0.58
C[C@@H]1CC[C@H]2C(=O)O[C@@H](Cc3ccccc3)CN2[C@H]1c1ccc(Br)cc1,-0.0729,-0.309 (inactive),0.502 (inactive),0.583 (inactive),-0.143 (inactive),-0.0253,-0.133,0.433,0.533,0.656,-0.28 (inactive),-0.148,2.26 (inactive),0.935 (inactive),0.277 (inactive),0.563 (inactive),-0.536,-0.251 (inactive),-0.286 (inactive),-0.621
COc1ccc(COC(=O)NN=C2C[C@@H](O)[C@@H](O)[C@@H]3[C@@H]4C(=O)N(C5CCCCC5)C(=O)[C@@H]4CC[C@H]23)cc1,-0.244,-0.146 (inactive),0.345 (inactive),1.61 (inactive),-0.0264 (inactive),-0.332,-0.337,-0.0324,0.408,-1.61,-1.01 (inactive),-0.0611,9.99 (active),1.51 (inactive),0.103 (inactive),0.549 (inactive),0.173,-0.248 (inactive),0.507 (inactive),-0.712
Cc1ccc(S(=O)(=O)OC[C@H]2CN3[C@H](c4ccc(Br)cc4)[C@@H](C)CC[C@H]3C(=O)O2)cc1,0.114,-1.25 (inactive),-1.43 (inactive),2.01 (inactive),0.535 (inactive),0.487,-0.128,0.782,0.44,0.362,0.399 (inactive),-0.0501,3.18 (inactive),0.57 (inactive),0.896 (inactive),0.761 (inactive),0.0084,0.407 (inactive),0.484 (inactive),-0.632
CC(C)=CCCC(C)=CCON=C1C[C@@H](O)[C@@H](O)[C@@H]2[C@@H]3C(=O)N(Cc4ccccc4)C(=O)[C@@H]3CC[C@@H]12,0.292,0.18 (inactive),0.603 (inactive),-0.478 (inactive),-0.0093 (inactive),-0.0277,-0.157,0.925,0.293,1.88,-0.0866 (inactive),-0.241,0.391 (inactive),0.239 (inactive),0.0336 (inactive),-0.0646 (inactive),-0.444,0.0415 (inactive),0.836 (inactive),-0.0355
COc1cccc([C@H]2Oc3ccc(OC)cc3C(=NO[C@@H](C)c3cn([C@H](CO)Cc4ccccc4)nn3)[C@@H]2O)c1,-0.353,-0.404 (inactive),0.0128 (inactive),6.77 (inactive),0.661 (inactive),0.326,-0.0986,-0.44,-0.137,-0.243,-2.4 (inactive),-0.147,2.52 (inactive),0.41 (inactive),1.19 (inactive),0.611 (inactive),-0.15,-0.0734 (inactive),-0.424 (inactive),-0.327
COC(=O)CC=C[C@@H](C)[C@@H](C=NOC[C@H]1O[C@H](c2ccccc2)C=C[C@@H]1Oc1ccc(OC)cc1)NS(=O)(=O)c1ccc(C)cc1,-0.308,-0.588 (inactive),-0.00695 (inactive),3.13 (inactive),0.519 (inactive),-0.184,-0.23,-1.46,0.339,-0.863,-0.272 (inactive),-0.147,4.79 (inactive),1.56 (inactive),0.949 (inactive),0.857 (inactive),0.0859,-0.273 (inactive),0.0179 (inactive),-0.523
